Screening results deposited in PubChem by several laboratories.
FadD28 binding: M. tuberculosis FadD28 bisubstrate binding inhibition; inhibition, % at 12.5 µM; FadD28 bisubstrate probe binding, fluorescence polarization; AID 588549; actives 0.22% (n = 360,000); in the data active means inhibition above about 8.5%, passing the limit was not always enough
FBA Mtb inh: Mtb fructose-bisphosphate aldolase inhibition. P9WQA3. purified M. tuberculosis FBA, fluorescence read-out. inhibition, % at 1 µM. actives 2.3% (n = 360,000). AID 588726
Rv3671c protease: inhibitors of M. tuberculosis serine protease Rv3671c | P9WHR9 | inhibition, % at 5.96 µM | actives 0.048% (n = 320,000) | AID 2606; in the data active means inhibition above about 38%;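 further: extracellular domain of Rv3671c used as enzyme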
Target sequence (P9WHR9 whole entry, looked up, the tested form may be a part): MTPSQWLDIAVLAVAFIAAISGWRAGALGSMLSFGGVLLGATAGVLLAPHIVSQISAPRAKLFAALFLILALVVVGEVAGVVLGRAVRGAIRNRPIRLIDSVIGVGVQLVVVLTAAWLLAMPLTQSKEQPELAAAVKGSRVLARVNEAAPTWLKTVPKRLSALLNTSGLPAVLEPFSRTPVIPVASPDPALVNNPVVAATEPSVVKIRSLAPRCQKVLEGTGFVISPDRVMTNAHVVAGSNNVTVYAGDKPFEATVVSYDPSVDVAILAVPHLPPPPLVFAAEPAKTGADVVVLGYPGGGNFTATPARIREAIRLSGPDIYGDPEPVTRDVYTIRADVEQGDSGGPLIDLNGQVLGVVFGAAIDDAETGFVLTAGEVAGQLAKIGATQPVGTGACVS
GDH-TPI counter-1: inhibits GDH-TPI coupling enzymes, artifact for Mtb FBA screen. AID 588335. actives 1.2% (n = 360,000). GDH-TPI coupled enzyme counterscreen, NADH absorbance. inhibition, % at 4.8 µM; in the data active means inhibition above about 30%
Mtb BioA inh: blocks M. tuberculosis BioA enzyme activity. purified M. tuberculosis BioA enzyme, plate reader. inhibition, % at 9.99 µM. actives 0.096% (n = 360,000). AID 602481; in the data active means inhibition above about 40%
Mtb FBA confirm: confirmation of M. tuberculosis fructose-bisphosphate aldolase inhibitors; shares compounds with FBA Mtb inh; purified M. tuberculosis FBA, fluorescence read-out; inhibition, % at 1 µM; actives 78% (n = 5,600)
GDH-TPI counter-2: GDH-TPI inhibition counter-screen for FBA inhibitors; shares compounds with FBA Mtb inh; GDH-TPI coupled enzyme counterscreen, fluorescence; inhibition, % at 1 µM; actives 81% (n = 5,600); AID 652141; in the data active means inhibition above about 10%
A number is an active result; i = inactive; nt = no result given; + = active, no number. An excerpt weighted towards active compounds, which were near 3% of everything screened. Unless noted, no stated cut-off is given here; in the data, active means inhibition above about 27%; inactive means the rest.

SMILES	FadD28 binding	FBA Mtb inh	Rv3671c protease	GDH-TPI counter-1	Mtb BioA inh	Mtb FBA confirm	GDH-TPI counter-2
CC=Cc1ccc2n(c1=O)C[C@@H]1[C@@H](CO)[C@H](C(=O)NCc3ccncn3)N(C(=O)NC3CCCC3)[C@H]21 (mixture of isomers)	nt	nt	nt	nt	i	nt	nt
COCC(=O)Nc1ccc2c(c1)OC[C@@H](C)N(C(=O)NC(C)C)C[C@@H](C)[C@@H](OC)CN(C)C2=O	nt	nt	nt	nt	i	nt	nt
CCn1cc(C(=O)NC2CC(C)(C)Cc3c2cnn3-c2cccc(F)c2)cn1 (stereo unspecified)	i	i	i	i	i	nt	nt
Cc1noc(C)c1NC(=O)Nc1cccc2c1O[C@@H](CN(C)Cc1ccc(Oc3ccccc3)cc1)[C@H](C)CN([C@@H](C)CO)C2=O	nt	nt	nt	nt	i	nt	nt
Cc1ccc(S(=O)(=O)N(C)C[C@H]2Oc3ccc(NS(=O)(=O)c4ccc(Cl)cc4)cc3CC(=O)N([C@H](C)CO)C[C@H]2C)cc1	nt	nt	nt	nt	i	nt	nt
COCc1cc(C)nc2sc(C(=O)OC(C)C)c(N)c12	i	40.6	i	i	i	+	174.8
CCCOC(=O)c1cc(-c2ccc(/C=C3/C(=O)N(C)C(=O)C(C#N)=C3C)o2)ccc1Cl	i	i	i	i	i	nt	nt
Nc1nc(N2CCCCC2)nc2ccccc12	i	31	i	i	i	44	37
Cc1noc(C)c1NC(=O)N[C@H]1CC[C@@H](CC(=O)Nc2ccccc2)O[C@H]1CO	nt	nt	nt	nt	i	nt	nt
CCNC(=O)C[C@H]1CC[C@H]2[C@@H](COc3ccc(NC(=O)c4cc(C)on4)cc3C(=O)N2C)O1	nt	nt	nt	nt	i	nt	nt
CCOc1ccc(NC(=O)NCc2ccco2)cc1	i	i	i	i	i	nt	nt
CCCc1cc(=O)oc2cc(C)cc(OC(C)C(=O)NCCCn3ccnc3)c12 (stereo unspecified)	i	75.4	i	i	i	175.4	163.8
CCCc1cc(=O)oc2cc(C)cc(OC(C)C(=O)NCCN3CCOCC3)c12 (stereo unspecified)	i	61.2	i	i	i	54.2	43.0
CC(C)(C)c1ccc(OCC(=O)N/N=C/c2ccc(N3CCOCC3)cc2)cc1	i	27.0	i	i	i	62.4	42.5
O=C(Nc1ccccc1F)N[C@@H]1CC[C@@H](CCNC(=O)C2CCCCC2)O[C@@H]1CO	nt	nt	nt	nt	i	nt	nt
CN(C)C(=O)c1ccc(-c2ccc3c(c2)[C@@H]2[C@@H](CCN2C(=O)c2cnccn2)[C@@H](CO)N3)cc1	nt	nt	nt	nt	i	nt	nt
O=C(NCC1CCCO1)c1onc(CSc2ccc(F)c(F)c2)c1C(=O)O (stereo unspecified)	i	45	i	i	i	92	61
CCCNC(=O)C[C@H]1CC[C@@H]2[C@@H](COc3ccc(NC(=O)C4CCCC4)cc3C(=O)N2C)O1	nt	nt	nt	nt	i	nt	nt
Cc1ccc(-c2nc3ncccc3o2)cc1NC(=O)C(C)C	i	55	i	i	i	i	i
Cc1ccc(C)c2nc(N3CCCC3)c(C#N)cc12	i	33.1	i	i	i	173.3	146.4
O=C(C[C@H]1C[C@@H]2c3cc(NC(=O)C4CCC4)ccc3O[C@@H]2[C@@H](CO)O1)NCc1ccccn1	nt	nt	nt	nt	i	nt	nt
Cc1cccnc1NC(=O)Nc1cccc2ccccc12	i	56	i	i	i	90	73
COc1ccc(C(=O)N/N=C/c2ccc3cccc(OCc4ccccc4)c3n2)cc1	i	63	i	i	i	i	15
CCN1CCN(Cc2c(O)ccc3c(=O)c(-c4ccc(OC)c(OC)c4)c(C)oc23)CC1	i	41	i	i	i	62	51
CC(=O)c1ccc(S(=O)(=O)N(C)CCCC(=O)NCc2ccc3c(c2)OCO3)cc1	i	84	nt	i	i	144	96
SMILES	FadD28 binding	FBA Mtb inh	Rv3671c protease	GDH-TPI counter-1	Mtb BioA inh	Mtb FBA confirm	GDH-TPI counter-2
CC(=O)n1c(-c2ccccc2)c(-c2ccccc2)n(C)c1=O	i	49.6	i	i	nt	78.1	50.3
c1csc(-c2nc3ccccn3c2NC2CCCCC2)c1	i	43	i	i	nt	i	i
Cc1oc2cc3oc(=O)c(CC(=O)N[C@@H](C)C(=O)NC(Cc4ccc(Cl)cc4)C(=O)O)c(C)c3cc2c1C (stereo partly specified)	i	i	i	i	i	nt	nt
CCOC(=O)CCCCCN1C(=O)c2cccc3cccc(c23)C1=O	i	28	i	i	i	113	67
COc1ccc(-c2cc(-c3ccc(Cl)cc3)c(C#N)c(SCC(=O)O)n2)cc1	i	47	i	i	i	53	37
COC(=O)[C@@H]1[C@@H](CO)[C@@H]2Cn3c(ccc(-c4ccccc4OC)c3=O)[C@@H]2N1C(=O)c1cccnc1	nt	nt	nt	nt	i	nt	nt
Cc1c(OCC(=O)N[C@H](C(=O)O)c2ccccc2)ccc2c3c(c(=O)oc12)CCCC3	i	30.7	i	i	i	i	i
CC(C)NC(=O)N1C[C@@H]2[C@H](c3ccccc31)[C@H](CO)N2Cc1ccc(Cl)cc1	nt	nt	nt	nt	i	nt	nt
C[C@H](CO)N1C[C@H](C)[C@@H](CN(C)Cc2ccc(Oc3ccccc3)cc2)Oc2ncc(-c3ccncc3)cc2C1=O	nt	nt	nt	nt	i	nt	nt
N=c1oc2ccc3ccccc3c2cc1C(N)=S	i	104	i	i	nt	33	17
Cc1ccccc1-c1cc2nc(C)c(C)c(=O)n2[nH]1	i	i	nt	i	i	nt	nt
O=C(CCNc1n[nH]c(=O)[nH]c1=O)N/N=C/c1ccc(Cl)cc1	i	i	i	i	nt	nt	nt
Cc1ccc2nc(NCC(=O)O)nc(-c3ccccc3)c2c1	i	30.5	i	i	i	53.9	46.0
O=c1[nH]c(Nc2ccc3c(c2)OCCO3)nnc1Cc1ccc(Cl)cc1	i	i	i	i	i	nt	nt
CCOC(=O)c1oc2nc3c(cc2c1N)COC(C)(C)C3	i	45.5	i	i	i	i	16.6
COc1ccc(CNC(=S)Nc2ccc3nc(N4CCOCC4)cc(C)c3c2)cc1	i	31	i	i	nt	33	28
OC[C@@H]1[C@@H](c2ccc(F)cc2)C(c2cccc(Cl)c2)=NN1c1ccccc1	i	42.5	nt	i	i	40.8	36.1
COc1cccc(S(=O)(=O)N(C)C[C@H]2Oc3cc(C#CCC(C)C)ccc3S(=O)(=O)N([C@@H](C)CO)C[C@@H]2C)c1	nt	nt	nt	nt	i	nt	nt
COC(=O)[C@@H]1[C@@H](CO)[C@@H]2Cn3c(ccc(-c4ccccc4)c3=O)[C@@H]2N1CCc1ccccc1	nt	nt	nt	nt	i	nt	nt
N#Cc1nc(-c2ccc(OCc3ccc(Cl)cc3)cc2)oc1N1CCOCC1	i	i	i	i	i	nt	nt
O=C(O)c1cccc(S(=O)(=O)Nc2ccccc2Cc2ccccc2)c1	i	i	i	i	nt	nt	nt
S=c1[nH]nc(-c2ccccc2)n1/N=C/c1ccc(-c2ccccc2Cl)o1	i	i	i	i	i	nt	nt
Cc1cccn2c(=O)c3cc(C#N)c(=O)n(Cc4cccnc4)c3nc12	i	111	nt	i	i	87	71
CC(=O)N1CC[C@H]2[C@@H]1c1cc(-c3cccc(F)c3)ccc1N(C)[C@H]2CO	nt	nt	nt	nt	i	nt	nt
